Compound activity deposited in PubChem BioAssay by several laboratories.
An excerpt weighted towards active compounds, which were near 22% of everything screened.
cytoskel mod: alters cytoskeleton assembly in HUVEC cells. HUVEC TNFa F-actin phalloidin imaging, high content. inhibition, % at 2 µM. 0.18% of 91,000 active. AID 836;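 active = inhibition above the batch mean plus 3 SD and confirmed as a hit by visual image inspection, cut at about 30% in these data, passing the limit was not always enough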
E-sel TNF inh: TNF alpha driven E-selectin expression inhibition; HUVEC TNFa-induced E-selectin immunofluorescence, high content; inhibition, % at 2 µM; 0.71% of 120,000 active;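 active = inhibition above the batch mean plus 3 SD, and confirmed as a hit on visual image review, cut at about 43% in these data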;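 note: 0% = TNF-stimulated DMSO wells and 100% = unstimulated control wells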
CYP2C9 activ: activators of human CYP2C9. recombinant CYP2C9, luciferin-H conversion, luminescence; active compounds read high; factor 1 = untreated enzyme, 0 = blocked. activation factor at 5 µM. P11712. AID 1024. 1.4% of 96,000 active;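 active = activation factor of 2 or more for CYP2C9 at a 5 µM dose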;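 note: 0 = sulfaphenazole-blocked wells and 1 = vehicle-only wells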
Target sequence (P11712 whole entry, looked up): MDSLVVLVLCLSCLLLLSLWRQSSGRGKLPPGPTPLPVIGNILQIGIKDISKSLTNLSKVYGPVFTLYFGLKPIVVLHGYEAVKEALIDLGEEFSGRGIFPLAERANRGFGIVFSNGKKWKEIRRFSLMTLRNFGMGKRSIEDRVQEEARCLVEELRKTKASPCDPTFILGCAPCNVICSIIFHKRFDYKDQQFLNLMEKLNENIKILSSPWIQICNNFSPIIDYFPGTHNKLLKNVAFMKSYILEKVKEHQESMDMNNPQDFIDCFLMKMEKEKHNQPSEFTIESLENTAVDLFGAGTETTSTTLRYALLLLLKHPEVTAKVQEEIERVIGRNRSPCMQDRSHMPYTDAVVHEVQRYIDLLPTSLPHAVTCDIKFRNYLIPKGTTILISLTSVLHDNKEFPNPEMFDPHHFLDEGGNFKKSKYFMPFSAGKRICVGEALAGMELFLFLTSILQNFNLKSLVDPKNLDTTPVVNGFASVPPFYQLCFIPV
CYP2C19 inhib: inhibitors of human CYP2C19 | P33261 | CYP2C19 Supersomes, luciferin-H EGE luminescence, 30 min | inhibition, % at 5 µM | 21% of 96,000 active;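 active = CYP2C19 inhibition above a set limit at 5 µM in the primary screen, cut at about 50% in these data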;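 note: plate controls were negative control wells for no effect and 2.5 mM tranylcypromine positive control for full effect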
CYP2C9 inh: blocks human cytochrome P450 2C9; P11712; CYP2C9 Supersomes, luciferin-H conversion, luminescence; inhibition, % at 5 µM; 20% of 96,000 active;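 active = blocking of liver enzyme CYP2C9 beyond about 50% at 5 µM, limit read from the data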
CYP2C19 act: activators of human cytochrome P450 2C19; P33261; recombinant CYP2C19, luciferin-H EGE luminescence; active compounds read high; 0 = fully inhibited enzyme, 1 = untreated enzyme; activation factor at 5 µM; 96,000 tested, under 10 active;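 active = activation factor of at least 2 at 5 µM in the primary screen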;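 note: 0 = wells with 2.5 mM tranylcypromine and 1 = vehicle-only wells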
An asterisk follows results filed as active; . = no result given.

SMILES	cytoskel mod	E-sel TNF inh	CYP2C9 activ	CYP2C19 inhib	CYP2C9 inh	CYP2C19 act
O=C(CN1C(=O)c2ccccc2C1=O)NCc1ccncc1	.	-10	0.7	42	28	0.6
Cc1nnc(NC(=O)CSc2cn(CCNC(=O)c3ccccc3)c3ccccc23)s1	-3	.	0.5	13	49	0.9
O=C(Nc1cc(Cl)cc(Cl)c1)C(NCC1CCCO1)c1ccccc1 (stereo not drawn)	.	-7	.	.	.	.
Cc1nc(N2CCOCC2)c2oc3ccccc3c2n1	12	-8	1.1	-11	-8	1.1
O=C(CSc1nc2ccccc2c(=O)n1Cc1ccc(C(=O)NC2CC2)cc1)NCc1ccco1	.	.	0.5	35	53*	0.7
Cc1ccc(S(=O)(=O)NCCSc2nnnn2-c2ccc(C(N)=O)cc2)cc1	.	-32	0.6	24	36	0.8
Cc1nc2ncnn2c(Nc2ccc3c(c2)OCO3)c1Cc1ccccc1	35	-2	0.7	72*	29	0.3
O=c1c2[nH]c3ccc(F)cc3c2ncn1CCCn1ccnc1	10	-9	0.2	64*	80*	0.4
CCOC(=O)c1c(C(=O)OCC)c(C)n(N2C(=O)CSC2=S)c1C	.	-20	0.5	44	53*	0.6
Cn1c(NCc2c[nH]c3ccccc23)nc2ccccc21	.	-31	0.8	69*	16	0.3
CCOC(=O)c1nnn(-c2nonc2N)c1-c1ccc(OC)cc1	.	.	0.2	98*	80*	0
FC(F)(F)c1cccc(Cn2nnnc2-c2cc(Cl)cc(Cl)c2)c1	25	3	0.4	89*	62*	0.1
O=S(=O)(c1cccc(Cl)c1)N1CCCC1	-11	-31	1.9	44	-89	0.6
COc1ccccc1CNC(=O)c1cc2c(=O)[nH]c3ccccc3c2n1C	.	5	.	.	.	.
COc1ccc(CCNC(=O)CSc2nnc(-c3cccc(C)c3)o2)cc1OC	-16	4	0.6	56*	36	0.4
O=C(CSc1nnc(-c2cc3ccccc3cc2O)n1Cc1ccco1)c1ccc(F)cc1	6	-11	0	94*	100*	0.1
CC1=C(C(=O)OCCOc2ccccc2)C(c2ccc(C)o2)C2=C(CC(C)(C)CC2=O)N1 (stereo not drawn)	-9	6	0.2	78*	82*	0.2
O=C(NC(=S)Nc1cccc(Cl)c1N1CCCCC1)c1cccs1	-53	-69	0.4	14	59*	0.9
CC1(C)NC(=O)N(CCCCOc2ccc(Br)cc2Cl)C1=O	6	-3	0.3	99*	66*	0
NC(=O)c1ccc(NC(=O)c2ccc3c(c2)OCO3)cc1	-7	-15	1	1	-2	1
O=C1CCCc2c1[nH]c1c(Br)cccc21	-9	-21	1.6	26	-59	0.7
CC(C)NC(C(=O)Nc1cc(Cl)cc(Cl)c1)c1ccccc1 (stereo not drawn)	0	12	0.3	71*	72*	0.3
CN(CC(=O)Nc1ccccc1C(=O)N1CCCC1)S(=O)(=O)c1ccc(Br)cc1	2	6	0.5	25	46	0.8
CCOC(=O)Cc1csc(SCC(=O)Nc2cccc(C#N)c2)n1	15	18	0.2	66*	80*	0.3
O=C(NCCc1ccccc1)C1CCCN1S(=O)(=O)c1ccc(F)cc1 (stereo not drawn)	-18	0	.	.	.	.
SMILES	cytoskel mod	E-sel TNF inh	CYP2C9 activ	CYP2C19 inhib	CYP2C9 inh	CYP2C19 act
O=c1[nH]c2cccc(Cl)c2n(CCNc2ncc(C(F)(F)F)cc2Cl)c1=O	8	-16	0.6	61*	36	0.4
COc1ccc(C2C(C(=O)NCc3cccnc3)c3cc(OC)c(OC)cc3C(=O)N2C)cc1 (stereo not drawn)	.	5	0.7	17	29	0.8
Cc1sc2ncnc(N3CCCCC3)c2c1C	-5	.	1.2	-4	-21	1
CCN(CC)C(=O)c1ccc(Nc2nnc(C)c3ccccc23)cc1	2	3	.	.	.	.
Cc1ccc2nsnc2c1S(=O)(=O)N(Cc1ccco1)Cc1cc2ccc(C)c(C)c2[nH]c1=O	-9	.	0.9	2	8	1
Brc1ccc(CSc2nnc(-c3cnccn3)n2Cc2ccco2)cc1	7	-4	0.5	22	46	0.8
COc1ccc(C2CN=NC23CCCc2ccccc2C3=O)cc1 (stereo not drawn)	-25	-31	0.5	59*	48	0.4
Cc1nc2ccccn2c1C(=O)NCCCN1CCOCC1	-16	-6	1	-3	-3	1
CCOC(=O)C1C(=O)NC(c2ccccc2)=NC1c1ccc(F)cc1 (stereo not drawn)	1	10	0.6	58*	39	0.4
C=CCOc1c(CNc2nccs2)cccc1OCC	-2	-12	0.3	98*	72*	0
CCOc1ccc(C(=O)Nc2cc(C)c3c(=O)oc4ccccc4c3n2)cc1	-1	-9	0.8	18	16	0.8
Cc1ccc(C(=O)Nc2ccc(S(=O)(=O)N3CCc4ccccc43)cc2)o1	-20	16	0.3	32	74*	0.7
Cc1ccc2nc(-c3cccc(S(=O)(=O)N(C)C)c3)cn2c1	-12	12	0.9	14	14	0.9
COc1cc(/C=C2\OC(=O)c3c(OC)cccc32)ccc1O	14	-13	0.1	97*	95*	0
O=C(CSc1nnc(Cc2ccccc2)n1Cc1ccco1)NC1CCCC1	-1	2	0.9	2	5	1
Cc1cccc2cc(CN(Cc3nnnn3C3CCCCC3)C3CCCC3)c3nnnn3c12	13	18	.	.	.	.
O=C(N/N=C/c1ccc2ccccc2c1)c1ccc(COc2ccc3c(c2)CCC3)o1	8	-2	0.5	48	48	0.5
COc1ccc(CSC(=N)N)cc1[N+](=O)[O-]	8	12	0.4	51*	62*	0.5
CCOC(=O)C1CCCCN1Cc1cccc(C(F)(F)F)c1 (stereo not drawn)	-15	-1	0.8	17	18	0.8
CC(Oc1ccc(Cl)cc1Cl)c1nc(-c2ccc(NC(=O)c3ccco3)cc2)no1 (stereo not drawn)	1	16	0.5	24	54*	0.8
CN1C(=O)C2(Nc3ccccc3-c3nc4ccccc4n32)c2ccccc21 (stereo not drawn)	-7	-13	0.4	71*	64*	0.3
CC(=O)N1CCCc2cc(S(=O)(=O)NCCC3=CCCCC3)ccc21	.	-100	0.9	53*	11	0.5
CC1=C(C#N)C(c2cccnc2)C2=C(CCCC2=O)N1 (stereo not drawn)	-20	0	.	.	.	.
O=C(CSc1ncnc2ccccc12)N1CCN(c2ccccc2)CC1	6	-15	.	.	.	.
CCCn1c(=O)c(F)cn(Cc2ccc(OC)c([N+](=O)[O-])c2)c1=O	13	13	0.7	29	26	0.7
